PI4K2A block: inhibitors of human PI4K2A; purified PI4K2A, ADP-Glo luminescence, 1 h; hits give low values; actives 0.13% (n = 420,000); activity change, negative = inhibition, % at 76.9 µM; Q9BTU6; AID 1346378; in the data active = activity change below about -50%; inconclusive = mostly about -30% to -49%;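 note: -100% = wells without enzyme as full effect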
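In this quantitative HTS, ADP production by PI4K2A was quantified luminescently after 1 h at ambient temperature; 100 microM adenosine served as plate-quality control.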
Tb PGK inh: blocks T. brucei phosphoglycerate kinase; actives 0.043% (n = 380,000); PGK/GAPDH coupled, Kinase-Glo luminescence, 60 min; AID 602233; Potency, µM (highest dose often 57.5 µM), for the others: at the top dose activity change, negative = inhibition, hits mostly inhibitors; note: potency is the fitted concentration of half-maximal effect; nearly all actives have a fitted effect of over 60% in size
Target sequence (P07378 whole entry, looked up): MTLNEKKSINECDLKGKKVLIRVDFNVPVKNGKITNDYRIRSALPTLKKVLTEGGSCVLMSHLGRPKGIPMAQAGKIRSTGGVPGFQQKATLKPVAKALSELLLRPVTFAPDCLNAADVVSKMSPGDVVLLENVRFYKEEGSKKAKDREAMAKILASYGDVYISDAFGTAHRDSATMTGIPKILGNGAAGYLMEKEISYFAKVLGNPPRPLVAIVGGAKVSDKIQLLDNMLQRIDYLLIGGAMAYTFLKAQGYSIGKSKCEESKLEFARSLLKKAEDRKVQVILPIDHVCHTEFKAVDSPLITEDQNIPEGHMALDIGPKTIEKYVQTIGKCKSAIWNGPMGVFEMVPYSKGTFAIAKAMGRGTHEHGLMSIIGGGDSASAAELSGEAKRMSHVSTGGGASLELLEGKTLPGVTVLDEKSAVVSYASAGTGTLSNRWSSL
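Luminescent ATP detection (Kinase-Glo Plus) follows a 60-minute room-temperature incubation, with wells lacking PGK as controls. Buffer: 100 mM TEA (pH 7.6), 5 mM MgCl2, 0.01% Tween-20. Coupling enzyme GAPDH (100 nM final) supplies unstable 1,3-BPG in-well.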
GCN5L2 inh: blocks human GCN5L2 histone acetyltransferase. Q92830. GCN5L2 HAT assay, ThioGlo1 CoA-SH fluorescence. Potency, µM (titrated, usually from 58.9 µM), for inactives: top-dose activity change, negative = inhibition, most hits filed as inhibitors. actives 0.21% (n = 390,000); note: potency is the fitted concentration of half-maximal effect
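GCN5L2 (20nM final) in 50mM HEPES, 0.1mM EDTA pH 7.5, 0.01% Tween-20 was preincubated 15 min at room temperature with compound, then given ThioGlo1 (50uM), H3(1-25) peptide (75uM) and acetyl-CoA (70uM); CoA-thiol fluorescence (Ex340/Em540) was read at 0 and 20 min.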
RGS12 GoLoco inh: blocks human Gai1 binding to RGS12 GoLoco peptide, red readout; P63096; Gai1:RGS12 GoLoco peptide FP, rhodamine, 10 min; Potency, µM (series often up to 61.6 µM), inactives show at the highest dose activity, negative = inhibition, actives largely listed as inhibitors; actives 0.44% (n = 230,000); active = well fitted inhibition curve with a large enough effect, not every such curve was filed as active; inactive = no such curve, though single readings can be large or run the other way; note: potency is the fitted concentration of half-maximal effect; nearly all actives have a fitted effect of over 30% in size
PI5P4Ka inh: inhibitors of human PI5P4K alpha | actives 1.2% (n = 330,000) | PI5P4Kalpha enzyme, ADP-Glo luminescence, 60 min; hits give low values | max response, % | P48426; active = max response of -50% or lower; inconclusive = between -30% and -50%; inactive = -30% or higher; note: value at the top dose of about 77 µM
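Enzyme plus substrate dispensed, test compounds pinned in, then ATP (5 microM final) added. After 60 min at RT, ADP-Glo reagent 1 for 45 min and reagent 2 for 30 min preceded luminescence imaging.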
Pin1 inhibitor: blocks the human prolyl isomerase Pin1 | Potency, µM (highest dose often 115 µM), inactives show top-dose activity, negative = inhibition, usual class: inhibitors | AID 504891 | Pin1 FP peptide displacement, HiFluor488, 10 min | actives 0.009% (n = 390,000) | Q13526; active = well fitted inhibition curve with a large enough effect in the polarisation, with a control signal flat, not every such curve was filed as active; inconclusive = small, poorly fitted or top-dose-only effect, or effect the other way, or a change in a side signal; inactive = no such curve, though single readings can be large or run the other way; the % refers to the polarisation; note: potency is the fitted concentration of half-maximal effect
Target sequence (Q13526 whole entry, looked up): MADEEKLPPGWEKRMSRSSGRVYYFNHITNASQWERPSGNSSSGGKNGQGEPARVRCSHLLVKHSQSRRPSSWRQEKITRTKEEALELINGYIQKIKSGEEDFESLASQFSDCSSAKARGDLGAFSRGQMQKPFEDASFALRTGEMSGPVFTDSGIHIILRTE
* marks the source's active call; other numbers are inactive results; i = inactive; ? = inconclusive; · = no result shown; ! = not active in a repeat; [ ] = another dose, or the depositor's remark. This is a sample that favours compounds with a hit; in the whole collection about 1.2% have one here. Unless noted, calls come from the whole dose curve; as a rule, active = well fitted curve in the direction sought with a large enough effect; inconclusive = small, poorly fitted or top-dose-only effect, or another doubt; inactive = no such curve, though single readings can be large; an effect the other way counts as inactive or inconclusive. Unless noted, % is set by controls: 0 for no effect and ±100 for the full control effect.

SMILES	PI4K2A block	Tb PGK inh	GCN5L2 inh	RGS12 GoLoco inh	PI5P4Ka inh	Pin1 inhibitor
O=C(O)c1cc(-c2ccc(/C=N/Nc3ccc([N+](=O)[O-])cn3)o2)ccc1Cl	-11	-9%	-23%	16%	-61*	67%
CCCC[C@@H]1CCCO[C@@](C(=O)NCc2ccc(C)o2)(C(F)(F)F)C1	-3	-5%	·	·	-54*	-5%
Cc1ccc(C(=O)Nc2nnc(CC(=O)N/N=C/c3ccc(O)c(O)c3)s2)cc1	-16	?	-2%	·	-58*	?
CN(C)[C@@H]1C(=O)C(C(=O)NCN2CCCC2)=C(O)[C@@]2(O)C(=O)C3=C(O)c4c(O)cccc4[C@@](C)(O)C3CC12 (stereo partly specified)	·	·	6.3µM*	-32%	·	·
Cc1nc2sc(-c3ccccc3)cc2c(=O)n1N	-52*	20µM*	-2%	-8%	?	6%
Cc1nnsc1NC(=O)OCc1ccc(Cl)cc1Cl	2	-5%	11µM*	-2%	-5	0%
CCCCSc1ccc2nc(-c3ccc(C#N)cc3)cn2c1	0	-2%	-7%	5%	-1	4%
O=C(O)c1c(Cl)c(Cl)c(Cl)c(Cl)c1-c1c2cc(I)c(=O)c(I)c-2oc2c(I)c(O)c(I)cc12	·	·	2µM*	33%	·	·
Cn1c(=O)n(C)c2cc(NC(=O)CSc3nnc(-c4ccccc4O)n3-c3ccccc3)ccc21	-1	i	24%	-2%	0	5%
CS(=O)(=O)N(CCc1ccccc1)CC(=O)NCc1ccc(Cl)cc1	-6	-10%	-1%	3%	-2	-7%
CCc1cccc(NC(=O)C2CCC(CNS(=O)(=O)c3csc(C(N)=O)c3)CC2)c1 (stereo unspecified)	-3	-6%	2%	·	·	-4%
Cc1ccc2nc(SCC(=O)c3ccccc3)nc(=O)n2c1	-2	i	-4%	·	0	-6%
O=C(Nc1ccc2cn[nH]c2c1)c1c(Cl)cccc1Cl	-2	5%	9%	-8%	-24	-12%
CN1/C(=C\C=C2/SC(=S)NC2=O)C(C)(C)c2ccccc21	-9	-16%	16%	-49%	-77*	?
COc1ccc2cc(C#N)c(SCC(=O)N3CCCC3)nc2c1	6	i	-1%	6%	2	7%
COc1cc2c(Nc3ccc(Br)cc3F)ncnc2cc1OCC1CCN(C)CC1	-1	·	-13%	·	·	·
N=C1/C(=C\c2ccc(SCc3ccco3)o2)C(=O)N=C2SC=NN12	-13	-14%	?	255%	-58*	?
CC1CCC2(CC1)NC(=O)N(CC(=O)Nc1sc3c(c1C(N)=O)CCC3)C2=O (stereo unspecified)	?	-17%	-28%	86%	-87*	5%
COC(=O)C1(C(=O)OC)CC2=CC(CC2=O)Cc2ccccc2[C@@H]1C[N+](=O)[O-] (stereo partly specified)	·	·	·	22µM*	·	·
COc1ccc(OC)c(S(=O)(=O)NCCCn2ccnc2)c1	0	1%	-10%	·	3	1%
CCN(C(=O)C(C)N1C(=O)/C(=C/c2ccco2)SC1=S)C1CCS(=O)(=O)C1 (stereo unspecified)	?	-14%	0%	·	-68*	?
COc1c(N2CCN(C(=S)NCc3ccccc3)C(C)C2)c(F)cc2c(=O)c(C(=O)O)cn(C3CC3)c12 (stereo unspecified)	4	-6%	?	·	-14	?
Cc1cc(C)cc(C(=O)N2CC(=O)Nc3ccc(Br)cc3C2c2ccccc2)c1 (stereo unspecified)	0	0%	-6%	·	·	0%
c1cncc(CNc2cc(-c3ccoc3)ncn2)c1	·	·	-7%	13µM*	·	·
COc1ccc(OC)c(CNC(=O)CCn2c(=O)c3cccn3c3ccc(F)cc32)c1	-1	0%	2%	·	2	-11%
SMILES	PI4K2A block	Tb PGK inh	GCN5L2 inh	RGS12 GoLoco inh	PI5P4Ka inh	Pin1 inhibitor
CCOc1cc(/C=C(/C#N)C(=O)Nc2ccc(O)cc2)cc(Br)c1O	7	4%	-2%	-4%	-71*	?
COc1ccc(NC(=O)[C@H](COCc2ccccc2)NC(=O)OC(C)(C)C)cc1	0	0%	-5%	-6%	·	1%
CCn1c(NCc2ccc(N(C)C)cc2)nc2ccccc21	-1	-1%	-14%	-9%	·	-7%
C=Cc1c(C)c2cc3[nH]c(cc4nc(cc5nc(cc1[nH]2)C(C)=C5CCC(=O)O)C(CCC(=O)O)=C4C)c(C)c3C=C	?	10µM*	-14%	13µM*!	-51*	32µM*
CCOC(=O)C1=C(C)N(C[C@@H]2CC[C@@H](Cc3ccc(-c4ccccc4)cc3)O2)C(=O)NC1c1ccc(C(F)(F)F)cc1 (stereo partly specified)	1	-3%	-9%	·	2	5%
COc1cccc(/C(O)=C/c2nc3ccc(C(=O)NCCc4cccc(C)c4)cc3[nH]c2=O)c1	-2	-8%	-5%	73%	0	?
CC(C)N1CCN(Cc2cccn2-c2cccnc2)CC1CCO (stereo unspecified)	-6	-1%	-9%	15%	-5	-5%
Cc1cc(Br)cn2c(Cc3ccccc3)c(-c3ccco3)nc12	-8	·	·	·	-20	·
O=C(COC(=O)c1cccs1)NCc1ccco1	-1	?	-8%	-1%	?	?
CC(C)(C)NC(=O)Cn1nnc(-c2ccc(OCc3c(F)cccc3Cl)cc2)n1	-2	-1%	-16%	·	14	-3%
Cc1c(N=C2C=CC(=O)c3ccccc32)c(=O)n(-c2ccccc2)n1C	-14	-1%	-20%	-1%	-62*	-16%
Cc1ccc(/C=C2\S/C(=N/S(=O)(=O)c3cccs3)NC2=O)cc1	2	?	-1%	9%	-59*	?
CN(c1nc2ccccc2nc1Cl)S(=O)(=O)c1ccccc1	0	-9%	-7%	·	11	5%
CC(C)C[C@H](NC(=O)Nc1cccc(Br)c1)C(=O)O	-4	-4%	-2%	7%	1	3%
COc1ccc(/C=C2\SC(=Nc3ccccc3)NC2=O)cc1	·	·	2%	·	·	·

Screening results (PubChem)
